Consider 13 compounds from PubChem BioAssay (EPA / NIEHS).

Results filed as inconclusive are left out. The source made the active and inactive calls. The calls were made as follows: active = hit-call score of the fitted dose curve at least 0.9, where 1 is the maximum; inconclusive = response in the unintended direction; inactive = score below 0.9.

human Beta-secretase (BACE), BACE1 (gene 23621), sequence (P56817 whole entry, looked up): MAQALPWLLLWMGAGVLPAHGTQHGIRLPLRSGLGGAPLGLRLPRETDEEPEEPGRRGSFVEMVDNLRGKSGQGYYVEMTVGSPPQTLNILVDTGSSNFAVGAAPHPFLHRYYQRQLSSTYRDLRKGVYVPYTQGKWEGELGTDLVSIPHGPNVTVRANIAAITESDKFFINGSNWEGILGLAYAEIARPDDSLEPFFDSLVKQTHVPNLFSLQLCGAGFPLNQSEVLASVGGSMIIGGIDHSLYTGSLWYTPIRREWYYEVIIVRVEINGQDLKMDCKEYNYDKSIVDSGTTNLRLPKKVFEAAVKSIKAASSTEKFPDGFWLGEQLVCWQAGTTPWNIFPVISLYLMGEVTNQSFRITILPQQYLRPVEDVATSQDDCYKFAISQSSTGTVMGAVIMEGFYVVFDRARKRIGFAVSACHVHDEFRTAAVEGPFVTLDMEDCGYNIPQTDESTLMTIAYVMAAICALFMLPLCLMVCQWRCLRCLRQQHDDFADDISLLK

The target of the first test is Cytochrome P450 2C19 (Homo sapiens) (UniProt P33261). In words: NVS_ADME_hCYP2C19: NovaScreen (NVS) CYP450-related Enzyme Activity (ADME) Assay for human CYP2C19 (AID 2283113).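 Also: potency for inhibition seen as loss of fluorescent signal.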 In a few lines: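 Chemicals first screened in duplicate at 10 uM against recombinant human enzyme produced in insect cells; confirmed actives then run as concentration series. Fluorogenic substrate turnover read by fluorescence after 1 h, normalised to acetonitrile.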
On to `Cc1ccc(N=Nc2c(O)ccc3ccccc23)c(C)c1`, for which the half-maximal activity concentration (AC50) was 565 nM (active).

`CCCCCCCCCCCCCCC`: the half-maximal activity concentration (AC50) was 10000 nM (active).

Regarding `c1cc[nH]c1`, the AC50 was 992 nM (active).

With `CC(C)CCOCCC(C)C`, the AC50 is 5000 nM (active).

For the compound `CCCCCCCCCCCCCCCCCC[N+](C)(C)Cc1ccccc1`, the AC50 was 1800 nM (active).

The target of the next test is human AKT serine/threonine Kinase 1 (AKT1), AKT1 (gene 207) (UniProt P31749). Briefly: NVS_ENZ_hAKT1: NovaScreen (NVS) Enzymatic Assay for human AKT serine/threonine Kinase 1 (AKT1) (AID 2283138). A digest of the protocol: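 Recombinant AKT1, specific substrate, cell-free; 1 h; fluorescence intensity/electrophoretic mobility shift. Duplicate single-point 25 uM, then singleton CRC max 50 uM. DMSO = negative control/baseline; signal loss = inhibition.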
human AKT serine/threonine Kinase 1 (AKT1), AKT1 (gene 207), sequence (P31749 whole entry, looked up): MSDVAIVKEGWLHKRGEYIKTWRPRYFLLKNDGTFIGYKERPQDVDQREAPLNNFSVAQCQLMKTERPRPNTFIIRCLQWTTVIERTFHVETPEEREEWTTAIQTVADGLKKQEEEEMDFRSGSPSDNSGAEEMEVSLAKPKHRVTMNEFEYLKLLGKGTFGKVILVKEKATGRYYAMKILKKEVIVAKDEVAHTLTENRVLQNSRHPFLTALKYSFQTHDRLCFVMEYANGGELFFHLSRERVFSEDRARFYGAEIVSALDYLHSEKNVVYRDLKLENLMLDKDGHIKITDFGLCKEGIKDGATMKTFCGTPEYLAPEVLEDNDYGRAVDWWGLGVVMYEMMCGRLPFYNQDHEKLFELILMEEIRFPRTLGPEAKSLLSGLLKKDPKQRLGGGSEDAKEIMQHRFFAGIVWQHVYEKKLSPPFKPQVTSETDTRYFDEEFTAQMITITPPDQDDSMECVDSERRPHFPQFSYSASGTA
On to `O=C(CCCN1CCC(O)(c2ccc(Cl)cc2)CC1)c1ccc(F)cc1`, for which the compound was called inactive.

Regarding `CCC(C)c1ccccc1O` (centres undefined), the result was inactive.

Take `CCCCCCCCCCCCOS(=O)(=O)O`: the result was inactive.

The target of the next test is human Beta-secretase (BACE), BACE1 (gene 23621) (UniProt P56817). In words: NVS_ENZ_hBACE: NovaScreen (NVS) Enzymatic Assay for human Beta-secretase (BACE) (AID 2283140).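 Also: hits are inhibitors that reduce fluorescent substrate signal versus DMSO.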 A digest of the protocol:
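Compounds were first tested in duplicate at 25 uM, then actives in concentration series, against recombinant BACE1 from SF9 cells. Enzyme activity was measured by fluorescence intensity 1 hour after dosing, with DMSO as negative control.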
`CNNCc1ccc(C(=O)NC(C)C)cc1`: the compound was called inactive.

Consider `CN(Cc1cnc2nc(N)nc(N)c2n1)c1ccc(C(=O)N[C@@H](CCC(=O)O)C(=O)O)cc1`, for which the outcome was inactive.

Regarding `CCOC(C)=O`, the compound was called inactive.

With `CCCCCCCCCCCCOS(=O)(=O)O`, the AC50 is 2910 nM (active).

As to `NS(=O)(=O)O`, the call was inactive.

As for `CCCCc1oc2ccccc2c1C(=O)c1cc(I)c(OCCN(CC)CC)c(I)c1`, the AC50 is 3910 nM (active).
